# Laboratory results reported in PubChem BioAssay (NCI).
# Compounds without any hit were thinned out: in the full panel of roughly 83,000, 20% have a hit.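 Growth was measured after 48 h exposure to one concentration of compound in 96-well plates. Values under 10 count as active.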 Activity calls are given as the source filed them.
# Test system: 786-0 renal
# Assay: NCI-60 one-dose screen, 48 h (100 = growth as untreated, 0 = no growth, -100 = all killed)
# Conditions: 10 µM unless noted
row,SMILES,growth
1,COC(=O)C1(CC(C)=O)NC(=S)NC(=O)C1C#N (configuration not stated),105% (inactive)
2,O=Cc1ccc(Cl)c(Cl)c1,109% (inactive)
3,CC(=O)c1cc(O)ccc1O,94.5% (inactive)
4,Nc1c(Br)cc(O)c2c1C(=O)c1ccccc1C2=O,106% (inactive)
5,O=C1CSc2ccccc2N1,117% (inactive)
6,NC(=S)N/N=C/c1ccc(OC(=O)COc2ccccc2)cn1,22% (inactive)
7,CCOc1ccc2c(c1)c(C)cc(C)[n+]2CC,79.4% (inactive)
8,CC1=CC(=Nc2ccc(N(C)C)cc2)C=C(C)C1=O,95% (inactive)
9,COc1cc(CC#N)c([N+](=O)[O-])cc1OC,102% (inactive)
10,CCC12OC(COc3ccccc3)CN1CCN2c1ccccc1 (configuration not stated),96.6% [100 µM] (inactive)
11,C=CCOc1ccc(Cl)cc1Cl,104% (inactive)
12,CCc1ccccc1C(=O)N(CC)CC,101% (inactive)
13,Cc1ccc(S(=O)(=O)Oc2ccc3sc4c(CO)ccc(NCCN(C)C)c4c(=O)c3c2)cc1,-73.4% [100 µM] (active)
14,CCOC(=O)c1cc(C)[nH]c(=O)c1C#N,100% (inactive)
15,CCN(CC)CCOC(=O)Nc1c(C(C)C)cccc1C(C)C,105% (inactive)
16,N#CCCN1C(=O)CCC1C(=O)O (configuration not stated),107% (inactive)
17,NNc1ncccn1,95.7% (inactive)
18,Cc1cc(=O)n(Nc2ccccc2)c(O)c1C#N,101% (inactive)
19,CC(=O)N(C)N=Nc1ccc(C)cc1,99.9% (inactive)

row,SMILES,growth
1,OCC1OC(n2ccc3c2ncn2ncnc32)C(O)C1O (configuration not stated),31.9% (inactive)
2,CC(C)(C)[Si](C)(C)OCC1OC(n2cnc3c(N)ncnc32)CC1OS(C)(=O)=O (configuration not stated),103% (inactive)
3,c1ccc(Oc2c3ccccc3nc3ccccc23)cc1,1.82% (active)
4,CN(C)c1ccc2c(N(C)C)cc(N(C)C)nc2c1,94.8% (inactive)
5,CC(C)N(CCCC#N)C(C)C,100% (inactive)
6,COc1ccc(-c2csc(NC(=O)Nc3nc(-c4ccc(OC)cc4)cs3)n2)cc1,97.8% (inactive)
7,CCOC(OCC)C(=O)c1ccccc1,107% (inactive)
8,CC1CC(C)S(=O)(=O)C1 (configuration not stated),107% (inactive)
9,Clc1cccc(Cl)c1C1CSc2ccccc2N=C1c1ccccc1 (configuration not stated),90.6% (inactive)
10,CCOc1ccc(C(=O)O)cc1,101% (inactive)
11,CCN(CC)CCCC(C)NC(=S)N/N=C(\C)c1ccccn1 (configuration not stated),23.4% (inactive)
12,C[n+]1cc2cc3c(cc2c2ccccc21)OCO3,51.4% (inactive)
13,Cc1cccc2ccccc12,97.9% (inactive)
14,Cn1c2ccccc2c2nnc(NCCCCO)nc21,98.8% (inactive)
15,Cc1nc(C)c(C(=O)O)cc1C(=O)O,112% (inactive)
16,C/C(=N\Nc1ccc([N+](=O)[O-])cc1[N+](=O)[O-])c1ccc(Br)cc1,99.4% (inactive)
17,CC(=O)OC/C(C)=C\CC(C)COC(C)=O (configuration not stated),96.7% (inactive)
18,CCOc1ccccc1NC(=O)CCl,108% (inactive)
